Screen size: about 2,100 compounds; about 300 (14%) were called active. About 2% were inconclusive and are not listed.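 Rule for the calls: active = every replicate test run called active, with the signal falling and half-maximal concentration within twice the top valid dose; inconclusive = the replicate test runs disagree in their calls; inactive = every test run inactive, including effects in the opposite direction.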 The list is a sample of the results. Measured potencies and affinities stand elsewhere.

The assay is described as follows: reduced cellular PGC1a acetyl-lysine signal – cell-based, cherry-picked samples, dose response (AID 720514).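 Note: 0% = neutral control wells and -100% = positive control wells; actives lower the acetylation signal so they count as inhibitors of PGC1a acetylation.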 To be noted: U2OS PGC1a acetylation, AlphaLISA, overnight; series mostly up to 19.5 µM; activity change, negative = inhibition: at the top concentration.
In the case of `CCOc1ccc(-c2nnn(CC#N)n2)cc1OC`, the “activity change, negative = inhibition” value was 186% [at 10 µM] (inactive). For `Cc1cc(C)c2oc(C(=O)N(Cc3ccccc3)c3ccccn3)cc(=O)c2c1`, the “activity change, negative = inhibition” value was 44.6% (inactive).

For the compound `Cc1ccc(NC(=O)CN(C)S(=O)(=O)c2cccs2)c(Br)c1`, the “activity change, negative = inhibition” value is 48.4% (inactive).

`N#C/C(=C(/O)c1ccco1)c1nc2ccccc2[nH]1`: the “activity change, negative = inhibition” value is 286% (inactive). Consider `COc1ccc(-c2c(-c3cc(OC)cc(OC)c3)n(C)c3ccc(-c4cnc(N)nc4)cc23)cc1`, for which the “activity change, negative = inhibition” value was 119% (inactive). On to `Cc1cc(S(=O)(=O)c2ccc([N+](=O)[O-])cn2)ccc1Br`, for which the “activity change, negative = inhibition” value was 105% [at 10 µM] (inactive). With `O=C(NCCC1CCCCN1S(=O)(=O)c1cccs1)C(=O)Nc1ccc(F)cc1F` (stereo not given), the “activity change, negative = inhibition” value was 81.8% (inactive). As for `O=C(Cc1ccccn1)NCC[C@H]1CC[C@H](NC(=O)Nc2ccc(C(F)(F)F)cc2)[C@H](CO)O1`, the “activity change, negative = inhibition” value was 12.7% [at 21 µM] (inactive). Consider `O=C(Cc1ccccn1)NCC[C@@H]1CC[C@H](NC(=O)Nc2ccc(C(F)(F)F)cc2)[C@H](CO)O1`, for which the “activity change, negative = inhibition” value is -0.998% (inactive). For `CCOC(=O)C(Cc1ccc(NC(=O)/C(=C\c2ccccc2)NC(=O)c2ccccc2)cc1)N1C(=O)c2ccccc2C1=O` (stereo not given) the value was 39.8% (inactive); for `O=C(NCc1cccs1)C1Cc2c(-c3ccc(Cl)cc3)ccnc2O1` (stereo not given), 95.1% (inactive). Turning to `C[n+]1c2n(c3ccccc31)N=C(c1cc(C(C)(C)C)c(O)c(C(C)(C)C)c1)CS2`, the “activity change, negative = inhibition” value is 119% (inactive).

In the case of `COc1ccc([N+](=O)[O-])cc1NCc1ccccc1`, the “activity change, negative = inhibition” value was 131% [at 10 µM] (inactive). With `Cc1cc(C)c2c(-n3cccc3)c(C(=O)NNS(=O)(=O)c3ccc(F)cc3)sc2n1`, the “activity change, negative = inhibition” value was 109% (inactive).

Take `CCOC(=O)C1=CC[C@@H](c2ccccc2)N(S(=O)(=O)c2ccc(C)cc2)[C@H]1c1ccc(CC)cc1`: the “activity change, negative = inhibition” value was 153% [at 10 µM] (inactive). The same measure for `CCN(CC)c1ccc(NC(=O)c2cc(OC)cc(OC)c2)c(C)c1`: 58.6% (inactive); for `CCOC(=O)c1ccc(NC(=O)N2CCc3ccccc3C2)cc1`: 223% [at 10 µM] (inactive).

With `CC1(Cc2ccc(Cl)cc2)C(=O)Nc2c(Cl)ccc(Cl)c21` (stereo not given), the “activity change, negative = inhibition” value was 87.1% (inactive). For `Cc1ccc(OCC(=O)N2CC(C)OC(C)C2)c([N+](=O)[O-])n1` (stereo not given) the value was 44.5% [at 10 µM] (inactive); for `CCOC(=O)C(C)n1cnc2c(nnn2-c2ccc(C)cc2)c1=O` (stereo not given), 43% (inactive). For `COc1ccc2nc3c(cc2c1)c(NC(=O)c1cccs1)nn3CC(C)C` the value was 83% [at 10 µM] (inactive). `O=C(NCc1ccccc1)C(c1ccccc1)N(C(=O)c1csnn1)c1ccc(F)cc1` (stereo not given): the “activity change, negative = inhibition” value is 84.8% (inactive). Consider `O=C(Nc1ccc(Nc2ccncc2)cc1)c1ccc([N+](=O)[O-])cc1`, for which the “activity change, negative = inhibition” value was 65.5% [at 10 µM] (inactive). Regarding `CCC(=O)Nc1ccc2c(c1)OC[C@@H](C)N(C(=O)c1cnccn1)C[C@H](C)[C@H](OC)CN(C)C2=O`, the “activity change, negative = inhibition” value is 30.5% (inactive). The same measure for `CO[C@@H]1CN(C)C(=O)c2cc(NC(=O)c3ccc(Oc4ccccc4)cc3)ccc2OC[C@@H](C)NC[C@@H]1C`: 62.6% (inactive). As to `CCC(=O)N1C[C@H](C)[C@@H](OC)CN(C)C(=O)c2ccc(NC(=O)Nc3ccccc3)cc2OC[C@@H]1C`, the “activity change, negative = inhibition” value was 29.8% (inactive). For the compound `CCOC(=O)C1(N(CC)CC)Sc2cc(C)ccc2NC1=O` (stereo not given), the “activity change, negative = inhibition” value is 115% (inactive). On to `CC(=O)Nc1sc2c(c1-c1nc3ccccc3s1)CN(C(C)C)CC2`, for which the “activity change, negative = inhibition” value was 174% (inactive). Take `C[C@@H]1CN([C@H](C)CO)C(=O)CCCn2nncc2CO[C@H]1CN(C)C(=O)C1CC1`: the “activity change, negative = inhibition” value is 49.1% (inactive). In the case of `O=C(Cc1ccccc1)Nc1ccc(NC(=O)c2ccco2)nc1`, the “activity change, negative = inhibition” value was 95.1% [at 10 µM] (inactive). Take `CC(=O)C1=CCC(c2cccc3ccccc23)N(S(=O)(=O)c2ccc(C)cc2)C1` (stereo not given): the “activity change, negative = inhibition” value is 37.8% (inactive).

`CCOC(=O)N1CCN(C(=O)C(NS(=O)(=O)c2cccc3nsnc23)c2ccccc2)CC1` (stereo not given): the “activity change, negative = inhibition” value was 46% (inactive).

For `O=C(COC(=O)c1ccco1)NCc1ccc2c(c1)OCO2`, the “activity change, negative = inhibition” value was 35.4% (inactive). For `Cc1cccc(CS(=O)(=O)c2ncc(Cl)c(C(=O)Nc3ccc(F)cc3)n2)c1`, the “activity change, negative = inhibition” value was 41% [at 10 µM] (inactive). With `COc1ccc(C2CC(=O)N(C)c3ccccc3S2)cc1` (stereo not given), the “activity change, negative = inhibition” value was 72.4% (inactive). Turning to `CC1(C)CCCN(C(=O)N2c3ccccc3Sc3ccccc32)C1`, the “activity change, negative = inhibition” value was 99.6% [at 10 µM] (inactive). On to `Cc1ccc(S(=O)(=O)CCSC(=N)N)cc1`, for which the “activity change, negative = inhibition” value was 87.2% (inactive). For the compound `CC(=O)c1ccc(NC(=O)CSCC(=O)Nc2ccc3ccccc3c2)cc1`, the “activity change, negative = inhibition” value was 32.2% (inactive). As for `CC1CC1C(=O)OCC(=O)NCc1ccc(Cl)cc1` (stereo not given), the “activity change, negative = inhibition” value is 43.3% (inactive). With `COc1ccc(CC(=O)OCC(=O)NCc2ccco2)cc1`, the “activity change, negative = inhibition” value is 64.8% (inactive). For `O=C(NCc1ccco1)c1scc2c1OCCO2` the value was 30.4% (inactive).

As for `CC1CCCCN1C(=O)/C(=C\c1ccccc1)c1ccccc1` (stereo not given), the “activity change, negative = inhibition” value was 26.4% (inactive). As for `CCSc1ccc(NC(=O)c2cccnc2)cc1`, the “activity change, negative = inhibition” value is 210% (inactive). In the case of `CCS(=O)(=O)N[C@H]1C=C[C@H](CC(=O)N2CCCCC2)O[C@H]1CO`, the “activity change, negative = inhibition” value was 46.5% (inactive). `C[C@H]1CN([C@@H](C)CO)S(=O)(=O)c2ccc(-c3cncnc3)cc2O[C@H]1CN(C)C(=O)CN(C)C`: the “activity change, negative = inhibition” value was 47.6% [at 10 µM] (inactive).

The values are drawn from PubChem BioAssay AID720514 (Broad Institute, 2013).
